From PubChem
Jurkat NFkB inh = lowers PMA/ionomycin-induced NF-kB signal in Jurkat cells; PMA/ionomycin-induced NF-kB luciferase reporter, luminescence; inhibition, % at 4 µM; actives 0.53% (n = 330,000); AID 435003; in the data active = inhibition above about 50%
Mdm2-MdmX inh = inhibitors of human Mdm2/MdmX interaction. O15151+Q00987. SaOS-2 split-luciferase Mdm2/MdmX complementation, luminescence. inhibition, % at 8 µM. actives 3% (n = 330,000);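 active = inhibition of at least 50% at 8 µM in the primary screen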
Target sequence (O15151 whole entry, looked up): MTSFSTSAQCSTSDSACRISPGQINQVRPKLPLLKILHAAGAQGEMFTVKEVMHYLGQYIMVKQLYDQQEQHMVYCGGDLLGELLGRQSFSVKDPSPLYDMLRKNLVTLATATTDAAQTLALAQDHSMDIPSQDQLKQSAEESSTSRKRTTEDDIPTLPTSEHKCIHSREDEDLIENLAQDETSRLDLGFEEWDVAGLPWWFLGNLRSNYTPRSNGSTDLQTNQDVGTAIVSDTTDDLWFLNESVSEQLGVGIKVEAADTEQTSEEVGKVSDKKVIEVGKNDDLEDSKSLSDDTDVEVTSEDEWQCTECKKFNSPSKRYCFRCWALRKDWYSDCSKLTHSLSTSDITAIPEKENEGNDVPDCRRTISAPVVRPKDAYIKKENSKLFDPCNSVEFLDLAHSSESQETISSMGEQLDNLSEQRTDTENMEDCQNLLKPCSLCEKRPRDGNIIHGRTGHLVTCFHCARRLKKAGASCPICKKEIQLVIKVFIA
Target sequence (Q00987 whole entry, looked up): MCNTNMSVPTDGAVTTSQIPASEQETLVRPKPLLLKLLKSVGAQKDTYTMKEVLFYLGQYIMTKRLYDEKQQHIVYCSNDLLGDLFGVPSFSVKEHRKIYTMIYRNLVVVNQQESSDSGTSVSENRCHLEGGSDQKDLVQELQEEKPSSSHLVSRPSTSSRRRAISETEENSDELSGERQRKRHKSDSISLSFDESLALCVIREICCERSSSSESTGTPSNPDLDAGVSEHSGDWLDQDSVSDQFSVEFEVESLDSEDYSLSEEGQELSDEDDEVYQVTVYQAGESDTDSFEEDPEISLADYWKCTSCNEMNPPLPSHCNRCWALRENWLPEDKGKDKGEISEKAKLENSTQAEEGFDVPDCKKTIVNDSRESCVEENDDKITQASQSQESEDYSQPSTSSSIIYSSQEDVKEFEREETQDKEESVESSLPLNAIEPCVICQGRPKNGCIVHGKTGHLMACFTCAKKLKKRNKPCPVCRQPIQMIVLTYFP
aSyn UTR inh = 5' untranslated region of α-synuclein, MLPCN primary screen | AID 1813 | actives 0.82% (n = 300,000) | inhibition, % (tested at 7.5 µM) | alpha-synuclein 5'UTR reporter, inhibitor activity; in the data active = inhibition above about 60%;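 note: H4 neuroglioblastoma cells stably carrying SNCA 5'UTR luciferase fusion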
KLF5 inhibitor = kruppel-like factor 5 inhibition. DLD-1 KLF5 promoter-luciferase reporter, luminescence. inhibition, % at 5 µM. actives 0.23% (n = 290,000). AID 1700;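 active = inhibition above a per-plate limit of that plate's mean compound inhibition plus 3 SD, cut at about 60% in these data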;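 note: higher means less KLF5 promoter-driven luciferase light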
Gli-Sufu block = antagonists of Gli-Sufu signaling. actives 0.74% (n = 340,000). inhibition, % at 5 µM. Sufu-KO-LIGHT fibroblasts, Gli luciferase reporter luminescence;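 active = inhibition above about 55%, limit read from the data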
697 NFkB inh = lowers PMA/ionomycin-induced NF-kB signal in 697 B cells; 697 B-cell NF-kB luciferase reporter, 16 h; inhibition, % at 4 µM; actives 0.33% (n = 330,000); AID 435022; in the data active = inhibition above about 35%
Mdm2-MdmX conf = human Mdm2/MdmX binding inhibition, confirmed. shares compounds with Mdm2-MdmX inh. luminescent assay. inhibition, % at 8 µM. actives 55% (n = 10,000); in the data active = inhibition above about 40%
Full FLuc ctr = inhibits full-length luciferase, flagging false Mdm2/MdmX hits; shares compounds with Mdm2-MdmX inh; SaOS-2 full-length luciferase counterscreen, luminescence; inhibition, % at 8 µM; actives 77% (n = 6,200); AID 504607;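 active = mean inhibition at 8 µM reaching about 37%, which flags the compound as non-specific, limit read from the data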;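 note: p53-null SaOS-2 cells with luciferase driven by a doxycycline-inducible promoter; compound on cells about two nights before reading with doxycycline added after day one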
Of the large screens only hits and unclear results are named; the others gave an inactive call (follow-up assays come after a bar, where shown). Compounds with a hit are over-represented: about 4.1% of the library has one in this group of screens.

CCN(c1ccccc1)S(=O)(=O)c1ccc(Cl)c(NC(=O)Nc2ccc(Cl)cc2C#N)c1	Mdm2-MdmX inh 99 | Mdm2-MdmX conf 99 | Full FLuc ctr 56
Cc1ccc(C)c(S(=O)(=O)NCc2ccncc2)c1	none
COc1ccc(/C=N/NC(=O)c2nnn(-c3nonc3N)c2-c2cccc(OC)c2)cc1	none
CCC(=O)Nc1cc2nn(-c3ccc(C)cc3)nc2cc1C	Mdm2-MdmX inh 66.5, aSyn UTR inh 80.3 | Mdm2-MdmX conf 67.2 | Full FLuc ctr 145.8
O=C(N/N=C1\CCCc2ccccc21)C(O)c1ccccc1 (stereo not given)	none
Cc1ccc2nc(-c3cc(-c4ccccc4)no3)cn2c1	Mdm2-MdmX inh 70, aSyn UTR inh 86 | Mdm2-MdmX conf inactive
FC(F)Oc1ccc(NC(=S)NCc2ccccc2)cc1Cl	none
O=C(N/N=C/c1sc(=O)n(Cc2ccc(Br)cc2)c1Cl)c1ccco1	Mdm2-MdmX inh 59 | Mdm2-MdmX conf inactive
O=C(Sc1nnc(-c2ccccc2)o1)N1c2ccccc2Sc2ccccc21	Mdm2-MdmX inh 59.5 | Mdm2-MdmX conf inactive
CCOC(=S)SCC(=O)Nc1nccs1	none
Cc1nc(N)nc(N)c1CCCc1ccc(Cl)c(Cl)c1	Mdm2-MdmX inh 68, aSyn UTR inh 92 (no result: KLF5 inhibitor) | Mdm2-MdmX conf 57 | Full FLuc ctr 50
Cc1ccc(NC(=O)Cn2nnc(C(=O)NCc3cccs3)c2N)c(C)c1	Mdm2-MdmX inh 69 | Mdm2-MdmX conf inactive
O=C(O)CCC(=O)N1CCN(S(=O)(=O)c2ccc3ccccc3c2)CC1	none
O=C(COC(=O)c1cccc(S(=O)(=O)N2CCCC2)c1)Nc1ccccc1	none
Cc1cccn2c(=O)c3cc(C(=O)NCCc4ccccc4)c(=N)n(CCCn4ccnc4)c3nc12	Mdm2-MdmX inh 51.0 | Mdm2-MdmX conf inactive
Cc1cc(NC(=O)CSc2nc3ccccc3c(=O)n2CCCC(=O)NCc2ccccc2)n[nH]1	none
c1ccc(CN2CCC(Nc3nc(-c4cccs4)nc4ccccc34)CC2)cc1	Mdm2-MdmX inh 93, aSyn UTR inh 62 | Mdm2-MdmX conf inactive | Full FLuc ctr 74
COc1ccccc1NS(=O)(=O)c1cccc(NC(=O)NCCCl)c1	none
CCN(C[C@H]1N[C@@](CC)(C(=O)OC)[C@H]2C(=O)N(Cc3ccccc3)C(=O)[C@@H]12)S(=O)(=O)c1ccc(C(C)(C)C)cc1	Mdm2-MdmX inh 69 (no result: aSyn UTR inh, KLF5 inhibitor) | Mdm2-MdmX conf 62 | Full FLuc ctr 52
COc1ccc(-c2n[nH]c(C)c2-c2ccc(Cl)cc2)c(O)c1OC	Mdm2-MdmX inh 86.7 | Mdm2-MdmX conf 73.2 | Full FLuc ctr 39.2
COc1cc(C(=O)OCC(=O)Nc2ccc(C)cc2)cc(OC)c1OC	none
O=C(c1cccc(COc2cccc3ccccc23)c1)N1CCCC1	Mdm2-MdmX inh 50 | Mdm2-MdmX conf inactive
CC12CC3(C)CC(C)(C1)CC(C(=O)NC(=S)N1CCCC1)(C2)C3	none
CCN(CC)C(=O)[C@H]1C[C@H](CC(=O)NCc2cccc(C(F)(F)F)c2)C(=O)N2CCc3c([nH]c4cc(-c5ccco5)ccc34)[C@]12C	Mdm2-MdmX inh 53 (no result: Jurkat NFkB inh, aSyn UTR inh, KLF5 inhibitor) | Mdm2-MdmX conf inactive
Cc1cc(C(=O)CN2C(=O)NC(C)(c3ccccc3)C2=O)c(C)n1CC1CCCO1 (stereo not given)	none
N#C/C(=N\Nc1ccc(Cl)cc1)C(=O)c1ccsc1	Mdm2-MdmX inh 68.8 | Mdm2-MdmX conf inactive | Full FLuc ctr 73.6
CC/C(=N\NC(=O)C1CCCC1)c1ccc(Br)cc1	none
CCc1nnc(NC(=O)CSc2nc(-c3ccccc3)nc3ccccc23)s1	Mdm2-MdmX inh 78.4 | Mdm2-MdmX conf 50.2 | Full FLuc ctr 90.5
O=C(Cn1ncc(Cl)c(Cl)c1=O)c1ccc2c(c1)OCCO2	Mdm2-MdmX inh 100 (no result: aSyn UTR inh, KLF5 inhibitor) | Mdm2-MdmX conf 82 | Full FLuc ctr 52
C=CCN1C(=O)C(CC(=O)Nc2ccc(OCCC)cc2)N(CCCN2CCN(Cc3ccccc3)CC2)C1=S (stereo not given)	Mdm2-MdmX inh 80 | Mdm2-MdmX conf inactive | Full FLuc ctr 75
CCn1c(SCC(=O)N2CC(C)OC(C)C2)nc2c([nH]c3ccccc32)c1=O (stereo not given)	none
O=C(NNC(=O)c1ccccc1OCc1ccccc1)c1ccccc1O	Mdm2-MdmX inh 64, aSyn UTR inh 65 | Mdm2-MdmX conf 70 | Full FLuc ctr inactive
Cn1ncc2c(Nc3ccc(Br)cc3)nc(Nc3ccc(Br)cc3)nc21	Mdm2-MdmX inh 60 | Mdm2-MdmX conf inactive
O=C(CN(c1cccc(C(F)(F)F)c1)S(=O)(=O)c1ccc(Cl)c([N+](=O)[O-])c1)NCc1ccc(F)cc1	Mdm2-MdmX inh 100 | Mdm2-MdmX conf inactive | Full FLuc ctr 95
CCNc1nc(SCC(N)=O)nc2sc3c(c12)CCN(C)C3	none
CC(C)OC(=O)/C(C#N)=C/c1cn(C)c2ccccc12	none
C[C@H]1CC[C@H]2C(=O)N3[C@H](c4cccc(N5CCCC5=O)c4)[C@@H](C)CC[C@H]3C(=O)N2[C@@H]1c1cccc(N2CCCC2=O)c1	none (no result: Gli-Sufu block)
Nc1nc(SCc2ccccc2Cl)nc2nc3c(cc12)CCCC3	none
Cc1ccc(S(=O)(=O)Nc2cccc(-c3ccc4nnc(C)n4n3)c2)s1	Mdm2-MdmX inh 64.7 | Mdm2-MdmX conf inactive
CCn1nc(C)c(C(=O)Nc2cc(Oc3ccc(Cl)cc3)cc([N+](=O)[O-])c2)c1C	Mdm2-MdmX inh 56.9 | Mdm2-MdmX conf 45.1 | Full FLuc ctr 52.7
CCOC(=O)c1ccc(NC(=O)Nc2cccc(C)n2)cc1	Mdm2-MdmX inh 57 | Mdm2-MdmX conf inactive
CCOC(=O)c1c(C)[nH]c(C(=O)OCC(=O)NCc2ccc(F)cc2)c1C	Mdm2-MdmX inh 78 (no result: aSyn UTR inh, KLF5 inhibitor) | Mdm2-MdmX conf inactive
CCCCC(=O)Nc1cc2nn(-c3ccc(OC)cc3)nc2cc1C	none
Cc1ccc(C(NC(=O)C(C)C)c2cc([N+](=O)[O-])c3cccnc3c2O)cc1 (stereo not given)	Mdm2-MdmX inh 57 | Mdm2-MdmX conf 51 | Full FLuc ctr 44
O=C(CNc1cccc(S(=O)(=O)N2CCOCC2)c1)Nc1cccc(Br)c1	none (no result: KLF5 inhibitor)
C=C1CCc2c([nH]c3ccc(OCC(C)C)cc23)C1=O	Mdm2-MdmX inh 98 | Mdm2-MdmX conf inactive
CCS(=O)(=O)c1ncc(CO)n1CCc1ccccc1	none
Cc1ccc2c(COC(=O)C3CSC4(C)CCC(=O)N34)cc(=O)oc2c1C (stereo not given)	none (no result: aSyn UTR inh, KLF5 inhibitor)
Cc1c(C(=O)NCCSCc2cccc(C(F)(F)F)c2)cnn1-c1ccc(Cl)cc1	none
